Biological target: T1, Aspartate--tRNA(Asp/Asn) ligase (Mycobacterium tuberculosis (strain ATCC 25618 / H37Rv)) (UniProt P9WFW3); note: in the data most compounds retested in dose-response had high values
T1 sequence (whole entry): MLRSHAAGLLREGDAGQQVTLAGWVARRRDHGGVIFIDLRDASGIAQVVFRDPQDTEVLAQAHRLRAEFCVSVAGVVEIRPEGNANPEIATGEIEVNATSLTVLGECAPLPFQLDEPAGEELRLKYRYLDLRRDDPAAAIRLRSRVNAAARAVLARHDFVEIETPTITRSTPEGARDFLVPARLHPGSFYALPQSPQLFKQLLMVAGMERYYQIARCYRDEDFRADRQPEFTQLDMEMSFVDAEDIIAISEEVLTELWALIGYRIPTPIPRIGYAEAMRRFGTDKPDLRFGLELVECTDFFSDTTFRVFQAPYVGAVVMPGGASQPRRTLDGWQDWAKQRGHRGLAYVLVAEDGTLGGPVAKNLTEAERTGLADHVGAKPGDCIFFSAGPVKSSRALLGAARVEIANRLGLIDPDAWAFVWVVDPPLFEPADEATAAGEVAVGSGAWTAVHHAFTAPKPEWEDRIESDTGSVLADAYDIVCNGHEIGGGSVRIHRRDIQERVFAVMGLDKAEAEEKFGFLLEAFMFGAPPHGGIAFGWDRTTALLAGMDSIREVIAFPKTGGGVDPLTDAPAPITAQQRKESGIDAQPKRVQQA
Experiment: Assay for Asp RNA synthetase-1 from Mycobacterium tuberculosis
Type: functional
Parameters: scale not given: direction of the effect not stated beside the values
Settings: 30 µM

Row | Structure (SMILES) | Percent Effect [%]
1 | Cc1ncsc1C(=O)NC1CCN(Cc2ccc(C#N)cc2)CC1 | 1.55
2 | CCNC(=O)[C@@H]1C[C@@H](NC(=O)c2cccnc2O)CN1Cc1ccsc1 | -2.94
3 | CC(C)NC(=O)N1CCN(C(=O)N(C)C)CC2(CC(=O)N(C)C2)C1 (stereo not given) | -7.76
4 | Cc1nn(C)c2c(N3CCN(C(=O)C4CCC4)CC3)ncnc12 | -3.19
5 | COc1ccccc1C(=O)NC(C)CC(=O)O (stereo not given) | -5.28
6 | COc1ccccc1CC1CCCN(CCC#N)C1 (stereo not given) | -3.31
7 | CCc1nc(C(=O)N2CCN(C)CC2C)nn1-c1ccccc1Cl (stereo not given) | 11.5
8 | CCN1CCN(C2CCN(Cc3nnc(C(C)(C)C)o3)CC2)C1=O | -1.73
9 | CCOc1ccc(C#N)cc1NCC(=O)Nc1cc(F)ccc1F | -5.91
10 | COc1ccc2nnc(CCCC(=O)NCc3cccn3C)n2n1 | -1.89
11 | O=C(c1n[nH]c2ccccc12)N1CCCC1c1noc(C2CC2)n1 (stereo not given) | -5.34
12 | O=C(NCCNc1ncccn1)C1CCN(C(=O)C2CC2)CC1 | 1.89
13 | CCc1nc(CN2CCCN(c3nccs3)CC2)no1 | 2
14 | O=c1nc(SCc2ccncc2)c2c(n1CCO)CCCC2 | -6.81
15 | Cn1nc(CNC(=O)C2CC2)cc1C1CC1 | -2.99
16 | Cc1cc(N2CCC(N(C)C(=O)c3ccccc3)CC2)nc(C)n1 | -5.32
17 | Cc1ccc(CNC(=O)CN2CCN(CC(O)C3CC3)CC2)cc1 (stereo not given) | 1.21
18 | Cc1cc(C[C@@H]2CCC[C@H]2NCc2cc(C)c(O)c(C)c2)on1 | 2.31
19 | O=C(CC1CC1)N1CCC2(CC1)CN(c1ncccn1)CCO2 | -1.87
20 | CNC(=O)c1cc2c(nc1NCC1CC1)CCN(c1ccncn1)CC2 | -4.09

Row | Structure (SMILES) | Percent Effect [%]
21 | Cc1nccn1-c1cc(CNC(=O)CCC2CCCO2)ccn1 (stereo not given) | 2.98
22 | O=C(C1CCOCC1)N1C[C@@H]2[C@@H](C1)OCC(=O)N2CC1CC1 | 3.77
23 | CC(C)CC1SCC(=O)Nc2c1cnn2C(C)C (stereo not given) | 3.17
24 | O=C(Cc1ccc2c(c1)OCCO2)N1CCCC(n2ccnc2)C1 (stereo not given) | -4.41
25 | Cc1nc(C)n(CC2CCCN2CC(=O)Nc2ccnn2C(C)C)n1 (stereo not given) | -1.15
26 | O=C(Cc1ccccn1)N1CCN(C(=O)c2cccc3[nH]ncc23)CC1 | -2.75
27 | O=C(NCCNc1cnccn1)N1CCCC1 | -2.84
28 | Fc1cccc(N2C[C@H]3CCN(c4cccnc4)C[C@H]3C2)c1 | 6.15
29 | O=C(C1CCCC1)N1CCN(Cc2nc(-c3ccco3)no2)CC1 | -3
30 | Cc1cnn(CC2CCCCN2C(=O)c2cc(Cl)c[nH]2)c1 (stereo not given) | 1.83
31 | Cc1cccc(CN(Cc2ccc(C)o2)C2CC(C)(C)NC(C)(C)C2)n1 | -1.8
32 | CC(NC(=O)NCCCc1n[nH]c(N)c1C#N)c1ccccc1 (stereo not given) | 1.03
33 | Cn1cc(Cl)cc1C(=O)N1CCCN(Cc2cccs2)CC1 | -5.24
34 | CNC(=O)NC(=O)CN1CCC(c2cccc(F)c2)C1 (stereo not given) | -0.433
35 | CC(C)NC(=O)N1CCC2(COCc3cnc(-c4cccnc4)nc32)C1 (stereo not given) | -2.8
36 | Cn1ccc(C(=O)NC2CCC23CCN(Cc2cccnc2)CC3)c1 (stereo not given) | 0.843
37 | COc1cccc(OCC2CCCN(C3CCN(C(C)=O)CC3)C2)c1 (stereo not given) | 4.72
38 | Cc1cc(CN2CCN(C(C)c3nc(C4CC4)no3)CC2)no1 (stereo not given) | 3.89
39 | Cc1cccc(C(=O)NCc2ccnc(N(C)C)c2)n1 | -1.33
40 | COc1cccc(CNCCc2cc(F)cc3c2OCOC3)c1 | -4.9

Biological target: Shiga toxin 2 (Escherichia coli O157:H7) (UniProt P09385+P09386)
Experiment: E. coli 0.157:H7 Shiga Toxin SOP - stx2 screening assay
Type: functional
Parameters: scale not given: direction of the effect not stated beside the values
Settings: 30 µM

Row | Structure (SMILES) | Percent Effect [%]
41 | Cc1ncsc1C(=O)NC1CCN(Cc2ccc(C#N)cc2)CC1 | -28.6
42 | CCNC(=O)[C@@H]1C[C@@H](NC(=O)c2cccnc2O)CN1Cc1ccsc1 | 19.7
43 | CC(C)NC(=O)N1CCN(C(=O)N(C)C)CC2(CC(=O)N(C)C2)C1 (stereo not given) | -39.2
44 | Cc1nn(C)c2c(N3CCN(C(=O)C4CCC4)CC3)ncnc12 | -37.9
45 | COc1ccccc1C(=O)NC(C)CC(=O)O (stereo not given) | -19.9
46 | COc1ccccc1CC1CCCN(CCC#N)C1 (stereo not given) | 32.8
47 | CCc1nc(C(=O)N2CCN(C)CC2C)nn1-c1ccccc1Cl (stereo not given) | 26.3
48 | CCN1CCN(C2CCN(Cc3nnc(C(C)(C)C)o3)CC2)C1=O | 25.7
49 | CCOc1ccc(C#N)cc1NCC(=O)Nc1cc(F)ccc1F | 5.62
50 | COc1ccc2nnc(CCCC(=O)NCc3cccn3C)n2n1 | -44.7
51 | O=C(c1n[nH]c2ccccc12)N1CCCC1c1noc(C2CC2)n1 (stereo not given) | 9.03
52 | O=C(NCCNc1ncccn1)C1CCN(C(=O)C2CC2)CC1 | 14.1
53 | CCc1nc(CN2CCCN(c3nccs3)CC2)no1 | -3.78
54 | O=c1nc(SCc2ccncc2)c2c(n1CCO)CCCC2 | -5.81
55 | Cn1nc(CNC(=O)C2CC2)cc1C1CC1 | -14.8
56 | Cc1cc(N2CCC(N(C)C(=O)c3ccccc3)CC2)nc(C)n1 | -9.61
57 | Cc1ccc(CNC(=O)CN2CCN(CC(O)C3CC3)CC2)cc1 (stereo not given) | -15.5
58 | Cc1cc(C[C@@H]2CCC[C@H]2NCc2cc(C)c(O)c(C)c2)on1 | -2.65
59 | O=C(CC1CC1)N1CCC2(CC1)CN(c1ncccn1)CCO2 | 5.46
60 | CNC(=O)c1cc2c(nc1NCC1CC1)CCN(c1ccncn1)CC2 | -30.7

Row | Structure (SMILES) | Percent Effect [%]
61 | Cc1nccn1-c1cc(CNC(=O)CCC2CCCO2)ccn1 (stereo not given) | 2.2
62 | O=C(C1CCOCC1)N1C[C@@H]2[C@@H](C1)OCC(=O)N2CC1CC1 | -0.921
63 | CC(C)CC1SCC(=O)Nc2c1cnn2C(C)C (stereo not given) | -18.7
64 | O=C(Cc1ccc2c(c1)OCCO2)N1CCCC(n2ccnc2)C1 (stereo not given) | -18.9
65 | Cc1nc(C)n(CC2CCCN2CC(=O)Nc2ccnn2C(C)C)n1 (stereo not given) | 23.4
66 | O=C(Cc1ccccn1)N1CCN(C(=O)c2cccc3[nH]ncc23)CC1 | 1.83
67 | O=C(NCCNc1cnccn1)N1CCCC1 | 2.11
68 | Fc1cccc(N2C[C@H]3CCN(c4cccnc4)C[C@H]3C2)c1 | -16.5
69 | O=C(C1CCCC1)N1CCN(Cc2nc(-c3ccco3)no2)CC1 | -10.1
70 | Cc1cnn(CC2CCCCN2C(=O)c2cc(Cl)c[nH]2)c1 (stereo not given) | -31.9
71 | Cc1cccc(CN(Cc2ccc(C)o2)C2CC(C)(C)NC(C)(C)C2)n1 | 3.65
72 | CC(NC(=O)NCCCc1n[nH]c(N)c1C#N)c1ccccc1 (stereo not given) | -17.6
73 | Cn1cc(Cl)cc1C(=O)N1CCCN(Cc2cccs2)CC1 | 19.8
74 | CNC(=O)NC(=O)CN1CCC(c2cccc(F)c2)C1 (stereo not given) | 19.2
75 | CC(C)NC(=O)N1CCC2(COCc3cnc(-c4cccnc4)nc32)C1 (stereo not given) | 2.56
76 | Cn1ccc(C(=O)NC2CCC23CCN(Cc2cccnc2)CC3)c1 (stereo not given) | -5.95
77 | COc1cccc(OCC2CCCN(C3CCN(C(C)=O)CC3)C2)c1 (stereo not given) | -0.97
78 | Cc1cc(CN2CCN(C(C)c3nc(C4CC4)no3)CC2)no1 (stereo not given) | -2.55
79 | Cc1cccc(C(=O)NCc2ccnc(N(C)C)c2)n1 | -8.62
80 | COc1cccc(CNCCc2cc(F)cc3c2OCOC3)c1 | -27.3

— ChEMBL document CHEMBL3988442, “University of Dundee, Small-Polar-MMV Screening Library” (2021)
